# Measurements published in article PMC13541613, “GHT-SELEX demonstrates unexpectedly high intrinsic sequence specificity and complex DNA binding of many human transcription factors”.
# Target: ZNF721 full-length (Homo sapiens, UniProt Q8TF20-2 1-923)
# Experiment: HT-SELEX; 20 mM HEPES pH 7, 140 mM KCl, 5 mM NaCl, 1 mM K2HPO4, 2 mM MgSO4, 100 uM EGTA, ZnSO4, 0.1% Tween20; room temperature, 1 h; high values mean tight binding
# Settings: protein: ivt; tags: eGFP (N-terminal); dsDNA, one strand shown
# Outline: (§1)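 In HEPES/KCl low-stringency buffer with Tween20, a bead-immobilised tagged transcription factor (full-length or DNA-binding-domain fragment, from HEK293 lysate or cell-free extract) was incubated with a randomized 40-base DNA library for 1 h at room temperature. DNA retained after washing was heat-eluted, amplified by PCR over successive cycles and Illumina-sequenced, giving ~3 million 60 bp reads per sample. The reported binding signal, a relative k-mer count in those selected reads, rises with tighter binding.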
# Sequence of ZNF721 full-length (Q8TF20 other isoform, or with tags, fused parts or gaps): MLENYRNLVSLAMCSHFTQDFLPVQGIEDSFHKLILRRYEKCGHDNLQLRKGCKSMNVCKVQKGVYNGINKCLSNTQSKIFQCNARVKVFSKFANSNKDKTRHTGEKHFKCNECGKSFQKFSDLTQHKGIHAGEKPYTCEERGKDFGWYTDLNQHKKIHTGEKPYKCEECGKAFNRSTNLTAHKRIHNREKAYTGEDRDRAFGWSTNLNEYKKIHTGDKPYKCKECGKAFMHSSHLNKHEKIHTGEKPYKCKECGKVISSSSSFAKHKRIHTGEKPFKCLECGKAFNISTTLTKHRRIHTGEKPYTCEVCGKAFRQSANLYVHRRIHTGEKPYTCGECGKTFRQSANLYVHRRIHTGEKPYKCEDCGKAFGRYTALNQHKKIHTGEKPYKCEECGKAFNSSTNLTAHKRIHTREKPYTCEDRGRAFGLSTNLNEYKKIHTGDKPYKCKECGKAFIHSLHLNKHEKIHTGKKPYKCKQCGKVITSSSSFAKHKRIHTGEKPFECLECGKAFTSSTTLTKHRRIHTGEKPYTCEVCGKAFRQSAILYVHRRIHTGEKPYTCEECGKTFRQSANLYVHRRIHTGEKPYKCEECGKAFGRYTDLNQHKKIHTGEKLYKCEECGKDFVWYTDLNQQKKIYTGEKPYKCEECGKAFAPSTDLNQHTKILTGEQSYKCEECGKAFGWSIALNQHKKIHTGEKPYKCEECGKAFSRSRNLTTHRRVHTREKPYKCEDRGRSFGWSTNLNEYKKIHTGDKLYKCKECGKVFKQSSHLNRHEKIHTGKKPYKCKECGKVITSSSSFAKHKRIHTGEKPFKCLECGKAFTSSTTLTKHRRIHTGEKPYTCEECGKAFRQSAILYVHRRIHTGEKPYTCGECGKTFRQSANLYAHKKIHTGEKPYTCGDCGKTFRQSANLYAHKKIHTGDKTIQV
row,Sequence,binding signal
1,CCACCCTACC,0.115 relative 10-mer count
2,CACCCAACCC,0.123 relative 10-mer count
3,ACCCCCGCCC,0.173 relative 10-mer count
4,AAAAAGAAGC,0.126 relative 10-mer count
5,AGCATCTCCA,0.132 relative 10-mer count
6,CAAAAAGCAG,0.159 relative 10-mer count
7,ACCGCCCCAC,0.103 relative 10-mer count
8,CCCCCTCCTC,0.116 relative 10-mer count
9,CACTTCATAC,0.747 relative 10-mer count
10,CCACAAAAAA,0.125 relative 10-mer count
11,CCCCCCAACC,0.194 relative 10-mer count
12,CCACCACGCC,0.105 relative 10-mer count
13,CCACACCCCA,0.124 relative 10-mer count
14,CCTCACCCCC,0.156 relative 10-mer count
15,CCCCGTCCCC,0.212 relative 10-mer count
16,CACCCCCACA,0.116 relative 10-mer count
17,GCTTCATACA,0.231 relative 10-mer count
18,CTCCCTCCCC,0.143 relative 10-mer count
19,ACCCCCCACC,0.257 relative 10-mer count
20,CCTCCACCAC,0.116 relative 10-mer count

row,Sequence,binding signal
1,CCCCCGCGCC,0.116 relative 10-mer count
2,CTTTTTTTTC,0.171 relative 10-mer count
3,AGAAAAAAAG,0.118 relative 10-mer count
4,AGGATACACT,0.17 relative 10-mer count
5,CACCCACCTC,0.109 relative 10-mer count
6,CGCCTCCCCC,0.126 relative 10-mer count
7,CCCACCGCCC,0.319 relative 10-mer count
8,CCCCCGCCCG,0.109 relative 10-mer count
9,CCCTACCACC,0.104 relative 10-mer count
10,CCCTCCCCCG,0.145 relative 10-mer count
11,GCTTTTTTCC,0.267 relative 10-mer count
12,AAAAAAGCTG,0.303 relative 10-mer count
13,ACCCCACCCC,0.277 relative 10-mer count
14,CCACCACCGC,0.11 relative 10-mer count
15,ACCGCCCCCC,0.135 relative 10-mer count
16,AGTGTATCCA,0.248 relative 10-mer count
17,GCCACCCACC,0.147 relative 10-mer count
18,CCGCCCCCTC,0.128 relative 10-mer count
19,ACAAAAAACA,0.143 relative 10-mer count
20,AACAGCATGA,0.198 relative 10-mer count

# Target: ZNF721 DBD1 (Homo sapiens, UniProt Q8TF20-2 29-461)
# Experiment: as above
# Settings: protein: ivt; tags: eGFP (N-terminal); dsDNA, one strand shown
# Outline: as §1
# Sequence of ZNF721 DBD1 (Q8TF20 17-449): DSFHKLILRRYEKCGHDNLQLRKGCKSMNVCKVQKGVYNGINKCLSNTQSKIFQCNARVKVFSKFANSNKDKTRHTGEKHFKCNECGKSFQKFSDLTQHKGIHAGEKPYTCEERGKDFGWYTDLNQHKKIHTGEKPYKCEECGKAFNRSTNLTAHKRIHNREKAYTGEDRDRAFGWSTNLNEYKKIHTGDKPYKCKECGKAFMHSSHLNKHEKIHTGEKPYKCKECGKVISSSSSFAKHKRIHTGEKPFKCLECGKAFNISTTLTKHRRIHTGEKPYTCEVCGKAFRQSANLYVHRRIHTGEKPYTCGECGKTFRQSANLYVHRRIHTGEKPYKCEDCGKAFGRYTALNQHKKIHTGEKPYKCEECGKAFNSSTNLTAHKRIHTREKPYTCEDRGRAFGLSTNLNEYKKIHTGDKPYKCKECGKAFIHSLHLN
row,Sequence,binding signal
1,CCACCCTACC,0.00688 relative 10-mer count
2,CACCCAACCC,0.005 relative 10-mer count
3,ACCCCCGCCC,0.00619 relative 10-mer count
4,AAAAAGAAGC,0.0301 relative 10-mer count
5,AGCATCTCCA,0.0129 relative 10-mer count
6,CAAAAAGCAG,0.00156 relative 10-mer count
7,ACCGCCCCAC,0.0033 relative 10-mer count
8,CCCCCTCCTC,0.00459 relative 10-mer count
9,CACTTCATAC,1 relative 10-mer count
10,CCACAAAAAA,0.00615 relative 10-mer count
11,CCCCCCAACC,0.00651 relative 10-mer count
12,CCACCACGCC,0.00316 relative 10-mer count
13,CCACACCCCA,0.00472 relative 10-mer count
14,CCTCACCCCC,0.00683 relative 10-mer count
15,CCCCGTCCCC,0.00789 relative 10-mer count
16,CACCCCCACA,0.00482 relative 10-mer count
17,GCTTCATACA,0.318 relative 10-mer count
18,CTCCCTCCCC,0.00927 relative 10-mer count
19,ACCCCCCACC,0.0107 relative 10-mer count
20,CCTCCACCAC,0.00564 relative 10-mer count

row,Sequence,binding signal
1,CCCCCGCGCC,0.00381 relative 10-mer count
2,CTTTTTTTTC,0.0293 relative 10-mer count
3,AGAAAAAAAG,0.0217 relative 10-mer count
4,AGGATACACT,0.0907 relative 10-mer count
5,CACCCACCTC,0.00518 relative 10-mer count
6,CGCCTCCCCC,0.0061 relative 10-mer count
7,CCCACCGCCC,0.0135 relative 10-mer count
8,CCCCCGCCCG,0.00372 relative 10-mer count
9,CCCTACCACC,0.00578 relative 10-mer count
10,CCCTCCCCCG,0.00555 relative 10-mer count
11,GCTTTTTTCC,0.0895 relative 10-mer count
12,AAAAAAGCTG,0.137 relative 10-mer count
13,ACCCCACCCC,0.0101 relative 10-mer count
14,CCACCACCGC,0.00482 relative 10-mer count
15,ACCGCCCCCC,0.00642 relative 10-mer count
16,AGTGTATCCA,0.11 relative 10-mer count
17,GCCACCCACC,0.00605 relative 10-mer count
18,CCGCCCCCTC,0.00573 relative 10-mer count
19,ACAAAAAACA,0.00197 relative 10-mer count
20,AACAGCATGA,0.00188 relative 10-mer count
